# Measured values as given in ChEMBL document CHEMBL1961873, “Compounds: GSK PKIS; Assays: Nanosyn kinase panel” (2012).
# What was measured:
# [1] = target: High affinity nerve growth factor receptor (Homo sapiens) (UniProt P04629); details: at 1 µM;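 note: each value is the mean percent inhibition of TRKA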
# [2] = target: BDNF/NT-3 growth factors receptor (Homo sapiens) (UniProt Q16620); details: at 0.1 µM
# [3] = target: BDNF/NT-3 growth factors receptor (Homo sapiens) (UniProt Q16620); details: at 1 µM
# [4] = target: NT-3 growth factor receptor (Homo sapiens) (UniProt Q16288); details: at 0.1 µM
# NT-3 growth factor receptor (Homo sapiens), sequence (Q16288 32-839 limits assumed): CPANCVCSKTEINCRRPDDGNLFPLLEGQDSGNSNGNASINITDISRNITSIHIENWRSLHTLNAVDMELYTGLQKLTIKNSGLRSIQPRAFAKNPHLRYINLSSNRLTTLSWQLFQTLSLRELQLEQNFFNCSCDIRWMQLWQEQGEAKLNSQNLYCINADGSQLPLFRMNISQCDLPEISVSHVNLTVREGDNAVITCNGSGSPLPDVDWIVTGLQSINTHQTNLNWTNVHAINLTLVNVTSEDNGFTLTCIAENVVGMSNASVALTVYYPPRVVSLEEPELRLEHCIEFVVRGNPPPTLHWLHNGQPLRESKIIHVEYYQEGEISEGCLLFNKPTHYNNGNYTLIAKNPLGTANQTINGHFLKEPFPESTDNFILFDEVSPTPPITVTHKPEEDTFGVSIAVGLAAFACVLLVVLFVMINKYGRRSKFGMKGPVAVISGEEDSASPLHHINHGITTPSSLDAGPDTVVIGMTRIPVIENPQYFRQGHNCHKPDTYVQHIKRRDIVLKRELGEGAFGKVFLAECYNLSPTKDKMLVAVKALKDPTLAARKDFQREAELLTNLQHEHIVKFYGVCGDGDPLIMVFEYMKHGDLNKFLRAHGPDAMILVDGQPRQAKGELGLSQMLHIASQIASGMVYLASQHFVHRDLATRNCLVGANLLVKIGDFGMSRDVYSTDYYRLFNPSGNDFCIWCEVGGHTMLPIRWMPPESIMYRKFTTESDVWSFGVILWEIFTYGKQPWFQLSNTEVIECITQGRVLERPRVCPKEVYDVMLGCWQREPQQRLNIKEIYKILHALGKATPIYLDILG
# [5] = target: NT-3 growth factor receptor (Homo sapiens) (UniProt Q16288); details: at 1 µM
# [6] = target: T1, Tyrosine-protein kinase TXK (Homo sapiens) (UniProt P42681); details: at 0.1 µM
# T1 sequence (whole entry): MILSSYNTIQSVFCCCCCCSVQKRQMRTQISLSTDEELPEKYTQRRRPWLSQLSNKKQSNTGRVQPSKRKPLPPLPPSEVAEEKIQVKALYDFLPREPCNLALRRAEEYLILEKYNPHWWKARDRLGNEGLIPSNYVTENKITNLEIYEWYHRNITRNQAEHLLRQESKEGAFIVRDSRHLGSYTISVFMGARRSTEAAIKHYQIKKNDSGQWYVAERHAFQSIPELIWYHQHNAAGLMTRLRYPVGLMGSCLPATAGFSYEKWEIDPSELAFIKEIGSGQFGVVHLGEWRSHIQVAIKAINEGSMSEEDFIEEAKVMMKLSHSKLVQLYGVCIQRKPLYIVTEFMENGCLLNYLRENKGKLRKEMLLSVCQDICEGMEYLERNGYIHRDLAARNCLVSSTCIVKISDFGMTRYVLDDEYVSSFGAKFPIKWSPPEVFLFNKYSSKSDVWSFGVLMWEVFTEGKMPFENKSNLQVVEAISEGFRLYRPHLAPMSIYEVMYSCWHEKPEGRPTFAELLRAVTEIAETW
# [7] = target: T1, Tyrosine-protein kinase TXK (Homo sapiens); details: at 1 µM
# [8] = target: Non-receptor tyrosine-protein kinase TYK2 (Homo sapiens) (UniProt P29597); details: at 0.1 µM;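 note: each value is a mean of the inhibition readings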
# Non-receptor tyrosine-protein kinase TYK2 (Homo sapiens), sequence (P29597 whole entry): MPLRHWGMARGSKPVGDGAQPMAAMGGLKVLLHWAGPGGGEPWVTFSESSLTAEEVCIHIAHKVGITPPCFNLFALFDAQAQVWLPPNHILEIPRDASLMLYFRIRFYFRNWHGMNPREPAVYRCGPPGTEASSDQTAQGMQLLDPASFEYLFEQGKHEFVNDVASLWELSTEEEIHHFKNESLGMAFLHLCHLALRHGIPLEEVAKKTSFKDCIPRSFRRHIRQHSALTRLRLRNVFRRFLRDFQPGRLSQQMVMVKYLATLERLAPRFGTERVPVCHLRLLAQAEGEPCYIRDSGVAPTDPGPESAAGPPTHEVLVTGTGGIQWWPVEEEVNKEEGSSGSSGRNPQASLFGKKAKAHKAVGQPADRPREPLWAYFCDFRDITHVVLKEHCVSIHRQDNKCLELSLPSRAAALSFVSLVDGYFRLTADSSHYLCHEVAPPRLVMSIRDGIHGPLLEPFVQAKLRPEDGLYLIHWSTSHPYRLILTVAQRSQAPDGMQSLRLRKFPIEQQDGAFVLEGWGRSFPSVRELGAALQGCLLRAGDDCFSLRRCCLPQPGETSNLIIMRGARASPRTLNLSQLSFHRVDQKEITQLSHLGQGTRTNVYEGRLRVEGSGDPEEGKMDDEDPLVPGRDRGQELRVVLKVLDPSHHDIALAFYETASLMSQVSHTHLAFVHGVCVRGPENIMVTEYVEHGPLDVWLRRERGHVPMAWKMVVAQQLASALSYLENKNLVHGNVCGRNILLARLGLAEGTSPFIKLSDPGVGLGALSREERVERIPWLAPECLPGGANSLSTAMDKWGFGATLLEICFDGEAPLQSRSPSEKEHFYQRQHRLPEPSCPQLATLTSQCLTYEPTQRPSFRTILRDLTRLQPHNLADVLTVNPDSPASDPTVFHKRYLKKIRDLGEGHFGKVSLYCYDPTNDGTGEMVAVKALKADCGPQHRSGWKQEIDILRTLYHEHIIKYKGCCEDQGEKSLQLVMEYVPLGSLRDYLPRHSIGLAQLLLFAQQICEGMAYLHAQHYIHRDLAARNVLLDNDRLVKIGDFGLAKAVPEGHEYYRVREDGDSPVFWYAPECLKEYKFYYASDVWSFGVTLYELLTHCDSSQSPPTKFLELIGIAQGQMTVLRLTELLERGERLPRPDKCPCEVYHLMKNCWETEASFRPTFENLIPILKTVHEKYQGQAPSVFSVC
# [9] = target: T2, Dual specificity protein kinase TTK (Homo sapiens) (UniProt P33981); details: at 1 µM;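 note: reported figures are mean TTK inhibition at 1 µM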
# T2 sequence (whole entry): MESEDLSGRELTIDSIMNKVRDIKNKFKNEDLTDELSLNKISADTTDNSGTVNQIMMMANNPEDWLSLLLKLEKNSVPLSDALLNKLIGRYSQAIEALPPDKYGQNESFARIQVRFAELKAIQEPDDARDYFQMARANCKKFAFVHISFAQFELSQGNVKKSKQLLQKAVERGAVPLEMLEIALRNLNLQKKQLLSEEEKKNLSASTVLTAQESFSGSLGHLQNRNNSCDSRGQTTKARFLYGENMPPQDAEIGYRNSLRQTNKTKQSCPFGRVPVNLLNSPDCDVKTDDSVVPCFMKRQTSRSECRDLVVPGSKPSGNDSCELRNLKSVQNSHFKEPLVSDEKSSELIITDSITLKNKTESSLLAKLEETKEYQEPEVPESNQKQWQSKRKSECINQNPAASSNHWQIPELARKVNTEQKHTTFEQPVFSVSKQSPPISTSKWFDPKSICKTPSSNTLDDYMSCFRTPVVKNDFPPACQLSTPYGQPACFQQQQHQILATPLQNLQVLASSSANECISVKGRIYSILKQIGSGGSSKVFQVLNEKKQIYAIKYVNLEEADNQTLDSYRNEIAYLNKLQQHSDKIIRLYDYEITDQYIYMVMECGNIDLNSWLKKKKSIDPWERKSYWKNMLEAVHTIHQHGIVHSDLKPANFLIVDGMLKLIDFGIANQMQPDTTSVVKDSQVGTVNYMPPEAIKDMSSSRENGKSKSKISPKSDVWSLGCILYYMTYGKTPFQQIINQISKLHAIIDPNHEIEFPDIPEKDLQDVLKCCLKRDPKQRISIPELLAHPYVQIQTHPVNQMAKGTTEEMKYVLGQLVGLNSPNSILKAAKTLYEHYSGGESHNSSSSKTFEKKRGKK
# [10] = target: T3, Aurora kinase A (Homo sapiens) (UniProt O14965); details: at 0.1 µM;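 note: each reported value is a mean percent inhibition of Aurora-A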
# T3 sequence (whole entry): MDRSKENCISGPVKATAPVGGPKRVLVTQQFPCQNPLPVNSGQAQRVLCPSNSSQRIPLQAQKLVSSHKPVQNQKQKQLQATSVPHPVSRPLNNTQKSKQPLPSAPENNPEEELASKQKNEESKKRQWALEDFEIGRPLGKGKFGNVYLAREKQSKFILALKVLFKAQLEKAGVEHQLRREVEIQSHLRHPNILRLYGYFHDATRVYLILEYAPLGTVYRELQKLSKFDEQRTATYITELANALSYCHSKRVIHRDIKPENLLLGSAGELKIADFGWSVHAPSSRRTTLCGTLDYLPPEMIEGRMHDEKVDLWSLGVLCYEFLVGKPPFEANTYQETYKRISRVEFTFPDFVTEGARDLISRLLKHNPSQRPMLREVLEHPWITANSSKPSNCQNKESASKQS
# BDNF/NT-3 growth factors receptor (Homo sapiens), sequence (Q16620 32-822 limits assumed): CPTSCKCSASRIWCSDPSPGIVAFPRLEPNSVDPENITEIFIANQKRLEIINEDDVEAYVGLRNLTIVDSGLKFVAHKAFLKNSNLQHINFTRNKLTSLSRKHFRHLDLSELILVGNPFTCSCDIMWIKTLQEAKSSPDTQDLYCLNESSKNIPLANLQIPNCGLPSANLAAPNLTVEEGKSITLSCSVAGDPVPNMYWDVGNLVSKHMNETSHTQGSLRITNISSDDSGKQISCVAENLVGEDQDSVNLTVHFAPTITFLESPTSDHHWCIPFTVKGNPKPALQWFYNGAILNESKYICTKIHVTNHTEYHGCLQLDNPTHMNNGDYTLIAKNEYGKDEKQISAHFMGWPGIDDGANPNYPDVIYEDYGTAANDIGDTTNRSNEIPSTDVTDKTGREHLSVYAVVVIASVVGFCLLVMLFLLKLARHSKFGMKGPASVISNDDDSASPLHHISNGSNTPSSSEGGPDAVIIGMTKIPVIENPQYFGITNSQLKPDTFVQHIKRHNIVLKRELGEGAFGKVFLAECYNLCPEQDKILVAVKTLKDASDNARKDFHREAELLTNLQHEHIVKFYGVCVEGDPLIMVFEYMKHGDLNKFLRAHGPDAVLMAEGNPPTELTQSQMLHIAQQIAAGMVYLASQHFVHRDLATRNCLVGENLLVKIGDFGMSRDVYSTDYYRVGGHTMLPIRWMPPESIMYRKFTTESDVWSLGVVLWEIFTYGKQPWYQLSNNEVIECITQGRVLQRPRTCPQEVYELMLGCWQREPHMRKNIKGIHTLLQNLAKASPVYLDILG
# High affinity nerve growth factor receptor (Homo sapiens), sequence (P04629 33-796 limits assumed): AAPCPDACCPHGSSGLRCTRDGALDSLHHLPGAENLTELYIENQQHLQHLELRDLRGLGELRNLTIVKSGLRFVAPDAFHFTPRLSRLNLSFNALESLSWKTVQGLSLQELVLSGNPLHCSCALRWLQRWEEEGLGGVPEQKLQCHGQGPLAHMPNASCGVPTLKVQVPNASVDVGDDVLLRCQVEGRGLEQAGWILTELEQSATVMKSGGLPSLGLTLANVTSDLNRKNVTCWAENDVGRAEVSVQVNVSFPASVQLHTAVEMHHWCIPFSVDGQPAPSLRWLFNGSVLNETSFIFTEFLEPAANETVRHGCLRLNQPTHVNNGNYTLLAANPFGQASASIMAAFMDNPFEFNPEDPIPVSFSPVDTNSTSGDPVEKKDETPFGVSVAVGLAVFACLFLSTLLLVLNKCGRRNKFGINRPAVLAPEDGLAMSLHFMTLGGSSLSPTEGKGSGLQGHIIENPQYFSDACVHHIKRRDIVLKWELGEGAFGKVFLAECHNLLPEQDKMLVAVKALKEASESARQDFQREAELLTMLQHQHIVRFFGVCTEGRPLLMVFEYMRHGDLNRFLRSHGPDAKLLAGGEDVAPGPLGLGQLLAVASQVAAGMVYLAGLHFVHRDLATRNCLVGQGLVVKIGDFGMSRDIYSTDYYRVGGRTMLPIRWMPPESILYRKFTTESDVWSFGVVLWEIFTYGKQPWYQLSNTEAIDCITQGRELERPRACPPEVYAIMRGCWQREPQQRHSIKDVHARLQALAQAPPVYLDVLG
Compound,inhibition [1] [%],inhibition [2] [%],inhibition [3] [%],inhibition [4] [%],inhibition [5] [%],inhibition [6] [%],inhibition [7] [%],inhibition [8] [%],inhibition [9] [%],inhibition [10] [%]
O=C1Nc2ccc(C(=O)c3ccco3)cc2C1=Cc1cc(Cl)c(O)c(Cl)c1,21,5.68,29.1,9.19,47.1,3.45,11.2,-3.77,21.9,7.35
Nc1nc(-c2ccccn2)c(-c2ccc3ncccc3n2)s1,1.12,2.11,2.56,1.67,4.07,2.05,3.04,-3.74,7.95,2.15
Fc1cccc(COc2ccc(Nc3ncnc4sc(-c5cccs5)cc34)cc2Cl)c1,2.88,1.85,1.29,1.21,1.03,2.2,0.81,-0.26,2.5,1.44
Fc1cccc(COc2ccc(Nc3ncnc4cc(-c5ccc[nH]5)sc34)cc2Cl)c1,2.72,2.62,0.88,2.48,2.41,2.95,9.57,-1,10.7,-2.74
Nc1nc(-c2ccc3c(c2)C(=Cc2cc(Br)c(O)c(Br)c2)C(=O)N3)cs1,2.45,1.16,9.18,2.62,16.6,-0.27,0.27,1.72,-0.27,-1.16
CNC(=O)c1cncc(/C=C/c2c(Cl)cccc2Cl)c1,6.89,2.99,4.39,2.24,2.7,5.28,22.7,-2.78,18.3,0.59
COC(=O)Nc1nc2cc(Oc3ccc(NC(=O)Nc4cccc(C(=O)O)c4)cc3)ccc2[nH]1,3.47,0.82,1.02,1.95,3.8,-2.97,1.48,1.17,9.64,-1.89
NC(=O)c1ccc(-c2nc(-c3ccccn3)c(-c3ccc4c(c3)OCO4)[nH]2)cc1,3.43,1.54,0.41,0.44,1.77,2.18,3.28,-4.13,3.14,1.85
COc1cc2c(cc1Nc1nc(N3CCc4ccccc43)c3cc[nH]c3n1)N(C(=O)CN(C)C)CC2,3.52,-0.87,2.75,-1.19,5.17,4.42,7.54,-1.57,25.1,1.58
COc1cc(C=NNc2ncnc3c2cnn3-c2ccccc2)ccc1O,14.3,5.2,33.1,5.23,34.6,3.66,5.94,-0.09,10.5,23
NS(=O)(=O)c1cccc(-c2ccc3c(NC(=O)C4CC4)n[nH]c3c2)c1,1.21,0.07,2.04,0.11,3.65,-2.48,-2.41,0.42,2.12,-1.3
Cc1ccc(NC(=O)c2ccnc(N3CCCC3)c2)cc1-c1ccc(C(=O)NCC2CC2)cc1,2.28,3.47,1.15,3.16,3.39,-1.04,0.09,-3.05,16.9,0.15
CCn1c(-c2nonc2N)nc2cncc(C(=O)N3CCNCC3)c21,4.86,3.21,4.35,3.96,4.33,7.08,5.49,-1.93,12.5,5.21
CN1CCC(C(=O)Nc2n[nH]c3nnc(-c4ccccc4)cc23)CC1,1.65,2.71,5.68,2.52,6.56,2.62,4.13,-3.53,15,3.39
Cc1cc(O)cc(C)c1/C=C/c1cncc(-c2nn[nH]n2)c1,3.5,3.7,3.06,3.61,8.05,5.73,45.3,-2.89,11.1,-1.67
c1cnn2ncc(-c3ccnc(Nc4ccc5c(c4)OCCO5)n3)c2c1,9.5,5.33,18.1,5.54,21.3,4.21,17.6,-1.73,35,9.49
O=C1NC(=O)C(c2ccc(Cl)cc2)=C1Nc1ccc(Cl)c(C(=O)O)c1,0.46,1.23,0.65,-1.8,-0.55,-0.87,1.12,0.04,-3.54,-3.12

Compound,inhibition [1] [%],inhibition [2] [%],inhibition [3] [%],inhibition [4] [%],inhibition [5] [%],inhibition [6] [%],inhibition [7] [%],inhibition [8] [%],inhibition [9] [%],inhibition [10] [%]
CCc1cccc(NC(=O)Nc2ccc(Oc3ccc4nc(NC(=O)OC)[nH]c4c3)cc2)c1,43.7,21.4,30.7,20.4,30.3,2.03,5.13,-5.85,6.45,2.16
CS(=O)(=O)CCNCc1ccc(-c2ccc3ncnc(Nc4ccc(OCc5cccc(F)c5)c(C(F)(F)F)c4)c3c2)o1,-0.52,2.14,2.72,2.59,3.16,3.11,3.02,-4.14,7.39,4.12
CC1=C(C(=O)Nc2ccc3[nH]ncc3c2)C(c2ccc3ccccc3c2)CC(=O)N1 (stereo not drawn),2.53,1.18,4.38,5.87,5.78,2.76,8.34,0.09,-0.04,7.34
CCn1c(-c2nonc2N)nc2ccncc21,-0.79,-1.44,-3.63,-2.79,-1.79,0.17,3.88,0.97,6.38,2.36
CCn1c(-c2nonc2N)nc2c(N3CCCC3)nccc21,0.75,-0.07,0.49,-0.45,-0.34,-0.75,-2.21,2.25,-1.76,-1.86
COc1ccc(COc2ccc(Cc3cnc(N)nc3N)cc2OC)cc1,50,25.7,75.4,–,–,4.15,4.97,3.75,3.14,4.1
Cc1ccc(C(=O)NC2CCCCC2)cc1-c1ccc(C(=O)NCC2CC2)cc1,2.19,0.88,-0.15,0.18,-0.57,4.64,5.63,1.37,8.51,4.04
COc1ccc(-c2nn3ncccc3c2-c2ccnc(Nc3ccc(Cl)c(C(F)(F)F)c3)n2)cc1,-1.35,-0.25,2.61,-0.42,2.6,3.13,3.03,-2.93,5,1.01
CCn1c(-c2nonc2N)nc2c(C#CC(C)(C)O)nc(CN3CCCC3)cc21,-1.66,-0.98,-0.47,-1.68,-2.34,1.55,2.08,3.47,5.1,0.54
COc1ccc2cc(-c3c(-c4ccncc4)nc(-c4ccc([S+](C)[O-])cc4)n3C)ccc2c1 (stereo not drawn),1.74,0.67,1.15,0.11,1.86,1.4,4.06,-2.53,7.86,3.45
CS(=O)(=O)CCN(CC#N)Cc1ccc(-c2ccc3ncnc(Nc4ccc(OCc5cccc(F)c5)c(Cl)c4)c3c2)o1,4.12,1.7,3.2,1.69,1.13,-2.35,-2.94,-3.9,5.67,-2.58
COc1cc2ncn(-c3cc(OCc4ccccc4C(F)(F)F)c(C(N)=O)s3)c2cc1OC,5.01,6.06,10.2,5.07,10.4,-5.47,2.84,-1.61,10.1,1.39
COc1cc(C)c(NC(=O)CN(C)C)cc1Nc1nc(Nc2cccc(F)c2C(N)=O)c2cc[nH]c2n1,13,2.25,1.27,2.83,4.14,0.4,-0.74,1,53.5,2.06
CC1=C(C(=O)Nc2ccc3[nH]ncc3c2)C(c2ccc(F)cc2)NC(=O)N1 (stereo not drawn),3.3,0.91,4.06,0.06,5.04,1.25,3.78,1.26,1.11,7.75
CS(=O)(=O)Nc1ccc(N/C=C2\C(=O)Nc3ccccc32)cc1,46.7,11.2,58.6,14.1,57,-1.93,1.85,3.51,18.9,7.34
O=C1NC(=O)C(c2ccccc2Cl)=C1Nc1cccc(O)c1,0.59,1.19,1.88,0.46,4.4,3.39,4.53,-5.26,-9.72,3.17
COc1cccc(-n2ncc3c(N/N=C/c4cccc(F)c4)ncnc32)c1,3.57,2.75,6.27,2.97,7.58,-0.86,1.52,-0.2,10.5,-2.23
